SW480 rerep: DNA re-replication induction in SW480 cells; SW480 DNA re-replication, Hoechst DNA content imaging, 48 h; Potency, µM (doses to about 46.1 µM), for inactives: top-dose re-replication activation, actives largely listed as activators; 340,000 compounds, 1.8% hits; AID 624297; further: % of control where 0% means no effect; nearly all actives have a fitted effect of over 55% in size
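Image-based read-out: total Hoechst fluorescence of nuclei (405 nm excitation, 500-530 nm emission), with hits raising the fraction of high-intensity nuclei. SW480 colon cells incubated 48 hr with compounds at 37 C.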
MCF10A rereplic: induces DNA re-replication in MCF 10a normal breast cells | Potency, µM (doses to about 46.1 µM), without a hit: at the top dose activity, positive = re-replication, usual class: activators | 350,000 compounds, 2.9% hits | MCF 10A DNA re-replication, Hoechst nuclear intensity, 48 h; further: % of control where 0% means no effect; nearly all actives have a fitted effect of over 50% in size
KB-3-1 tox: kills parental KB-3-1 adenocarcinoma cells; KB-3-1 viability, CellTiter-Glo ATP luminescence, 72 h; Potency, µM (top dose mostly 46.1 µM), actives largely listed as cytotoxic; 400,000 compounds, 1.4% hits; further: on the % scale 0 is the no-effect control and ±100 the full control effect; nearly all actives have a fitted effect of over 60% in size
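Using CellTiter-Glo luminescence, growth of non-resistant KB-3-1 adenocarcinoma cells is assessed 72 h after pin-tool compound addition at 37 °C. Normalized responses across the concentration series yield fitted curves.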
KB-V1 cytotox: kills drug-selected multidrug resistant KB-V1 cells. KB-V1 MDR cells viability, CellTiter-Glo, 72 h. Potency, µM (top dose mostly 46.1 µM), hits mostly cytotoxic. 400,000 compounds, 3.4% hits; further: on the % scale 0 is the no-effect control and ±100 the full control effect; nearly all actives have a fitted effect of over 60% in size
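Compound-treated KB-V1 multidrug-resistant cells, 72 h, 37 degrees C; viability by CellTiter-Glo. Fitted qHTS curves give the values.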
HT1080NT lethal: kills 2HG-producing HT-1080-NT fibrosarcoma cells. HT-1080-NT fibrosarcoma viability, CellTiter-Glo ATP luminescence, 48 h. Potency, µM (doses to about 46.1 µM), inactives show at the top dose activity, negative = less viability, actives largely listed as cytotoxic. 360,000 compounds, 1.6% hits;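 further: NT is the 2HG producing partner of a matched IDH1 knockdown line; 0% = DMSO-treated cells and -100% = media-only wells without cells; nearly all actives have a fitted effect of over 55% in size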
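Viability of the 2HG-overproducing fibrosarcoma line after 48 hours of compound exposure at 37 degrees C was determined by luminescence with CellTiter-Glo, and concentration-effect curves were then fitted and categorized.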
HT1080 IDH1KD tx: kills HT-1080 cells with IDH1 knockdown. HT-1080 IDH1 knockdown viability, ATP luminescence, 48 h. Potency, µM (highest dose often 46.1 µM), for the others: at the top dose activity, negative = toxicity, actives largely listed as cytotoxic. 360,000 compounds, 2% hits. AID 686971;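 further: 0% = DMSO wells and -100% = cell-free medium wells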
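CellTiter-Glo luminescence after 48 h compound exposure at 37 degrees C of IDH1-knockdown HT-1080 cells in 5% FBS RPMI. %Activity scaled between DMSO wells and cell-free media wells, with curves fitted and assigned curve classes.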
Starred values were filed as active, the others as inactive; [ ] = remark or other dose. Rows were chosen to be rich in hits. Some 7.9% of all compounds tested hit in one or more screens of this group. The call rests on the fitted dose curve; in most records, active means well fitted curve in the direction sought with a large enough effect; inconclusive means small, poorly fitted or top-dose-only effect, or another doubt; inactive means no such curve, though single readings can be large; an effect the other way counts as inactive or inconclusive. Potency means the concentration at half of the fitted maximal effect.

For COC(=O)C1=C(c2cccc(OCc3ccccc3)c2)C[C@@H]2CC[C@H]1N2C(=O)NC1CCN(Cc2ccccc2)CC1 the results were SW480 rerep -1%, MCF10A rereplic 23%, KB-3-1 tox inconclusive, KB-V1 cytotox inactive, HT1080NT lethal 23µM* and HT1080 IDH1KD tx inconclusive.
`O=C(Nc1nnc(SCc2ccccc2Cl)s1)C1COc2ccccc2O1` (stereo unspecified) gave SW480 rerep -7%, MCF10A rereplic inconclusive, KB-3-1 tox inactive, KB-V1 cytotox inactive, HT1080NT lethal 15% and HT1080 IDH1KD tx -1%.
Oc1cc(Cl)c(Cl)c(Cl)c1Cl was read as SW480 rerep -3%, MCF10A rereplic 15µM*, KB-3-1 tox inactive and KB-V1 cytotox inactive.
For O=c1cccc2n1CC1CC2CN(Cc2c(F)cccc2Cl)C1 (stereo unspecified) the results were SW480 rerep -6%, MCF10A rereplic 22%, KB-3-1 tox inactive, KB-V1 cytotox inconclusive, HT1080NT lethal 11% and HT1080 IDH1KD tx 11%.
`COc1cc2nc(N3CCN(C(=O)[C@H]4COc5ccccc5O4)CC3)nc(N)c2cc1OC` gave SW480 rerep -5%, MCF10A rereplic 6%, KB-3-1 tox inactive, KB-V1 cytotox inactive, HT1080NT lethal -13% and HT1080 IDH1KD tx -11%.
For CCC(C)NC(=O)c1c(N)n(CCCOC)c2nc3ccccc3nc12 (stereo unspecified) the results were SW480 rerep 7.3µM*, MCF10A rereplic 4.1µM*, KB-3-1 tox inactive, KB-V1 cytotox 8.2µM*, HT1080NT lethal -4% and HT1080 IDH1KD tx -4%.
`Cc1ccc(-n2c(/C=C\c3ccc(F)c(F)c3)nc3ccccc3c2=O)c(C)c1` gave KB-3-1 tox 2.9µM* and KB-V1 cytotox 4.1µM*.
For COc1ccc(C(=O)OC2C[C@H]3CC[C@@H](C2)N3O)cc1OC (stereo partly specified) the results were SW480 rerep 0%, MCF10A rereplic inconclusive, KB-3-1 tox inactive, KB-V1 cytotox inactive, HT1080NT lethal -24% and HT1080 IDH1KD tx -26%.
`COc1cccc(CCNCc2cccc(C(F)(F)F)c2)c1` gave SW480 rerep -21%, MCF10A rereplic 12%, KB-3-1 tox inactive, KB-V1 cytotox inactive, HT1080NT lethal -21% and HT1080 IDH1KD tx -16%.
CCCNS(=O)(=O)c1ccc(OCC(=O)N2CCN(Cc3ccccc3)CC2)cc1 was read as SW480 rerep 2%, MCF10A rereplic 3%, KB-3-1 tox inconclusive, KB-V1 cytotox 8.2µM*, HT1080NT lethal -2% and HT1080 IDH1KD tx -12%.
For CCOC(=O)C1(c2ccccc2)CCN(CCC(=O)Nc2ccccc2OC)CC1 the results were SW480 rerep -27%, MCF10A rereplic -1%, KB-3-1 tox inactive, KB-V1 cytotox inactive, HT1080NT lethal -4% and HT1080 IDH1KD tx 4%.
Screening CCCN1CCc2cc(O)cc3c2[C@H]1Cc1ccc(O)c(O)c1-3 returned SW480 rerep inconclusive, MCF10A rereplic 71%, KB-3-1 tox inactive, KB-V1 cytotox inactive, HT1080NT lethal 8.2µM* and HT1080 IDH1KD tx 23µM*.
CC1=C(/C=C/c2ccccc2)CCN(C)C1 was read as SW480 rerep 0%, MCF10A rereplic -2%, KB-3-1 tox inactive, KB-V1 cytotox inconclusive, HT1080NT lethal -19% and HT1080 IDH1KD tx -15%.
`CC[n+]1c(-c2ccccc2)c2cc(N)ccc2c2ccc(N)cc21` gave SW480 rerep -7%, MCF10A rereplic -3%, KB-3-1 tox inconclusive, KB-V1 cytotox inconclusive, HT1080NT lethal inconclusive and HT1080 IDH1KD tx 16µM*.
O=C1NC(=O)N(Cc2ccccc2)C(=O)/C1=C\c1ccco1 was read as SW480 rerep 12%, MCF10A rereplic 16%, KB-3-1 tox inactive, KB-V1 cytotox inactive, HT1080NT lethal -25% and HT1080 IDH1KD tx -14%.
Screening COc1cc(/C=C/[N+](=O)[O-])ccc1O returned SW480 rerep inconclusive, MCF10A rereplic inconclusive, KB-3-1 tox inconclusive, KB-V1 cytotox inactive, HT1080NT lethal inconclusive and HT1080 IDH1KD tx inconclusive.
Screening CC[C@H]1CC2CN3CCc4c([nH]c5cc(OC)ccc45)[C@](C(=O)OC)(C2)[C@H]13 returned SW480 rerep 0.73µM*, MCF10A rereplic inconclusive, KB-3-1 tox inactive, KB-V1 cytotox inactive, HT1080NT lethal 3% and HT1080 IDH1KD tx -2%.
For CC(=NCCN1CCOCC1)c1c(O)n(Cc2ccccc2)c(=O)[nH]c1=O the results were SW480 rerep 7%, MCF10A rereplic -2%, KB-3-1 tox inactive, KB-V1 cytotox inactive, HT1080NT lethal 16% and HT1080 IDH1KD tx 0%.
COc1cc(C2SCC(=O)Nc3c2c(C)nn3-c2ccccc2)cc(OC)c1OC (stereo unspecified) was read as SW480 rerep -2%, MCF10A rereplic 1%, KB-3-1 tox inactive, KB-V1 cytotox inactive, HT1080NT lethal -4% and HT1080 IDH1KD tx 1%.
